The supplement of paper PMC5662767
Structures can show the parent of a compound that is named as a salt.

Tested on: Drosophila S2 cl14 SmoIP sensor cells
Test: normalized SmoIP GFP fluorescence (untreated unstimulated = 0%, untreated Hh-stimulated = 100%); higher = more Smo activation sensor fluorescence
Details: compound concentration: 2 uM, 24 h
[1] = stimulation: Hh conditioned medium (+Hh)
[2] = stimulation: mock conditioned medium (-Hh)
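Note: flow cytometry read-out as median GFP intensity of gated cells, compounds added 30 min before Hh-conditioned or mock medium, mock-treated cells serving as unstimulated baseline.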

| SMILES | normalized SmoIP GFP fluorescence [1] | normalized SmoIP GFP fluorescence [2] |
| --- | --- | --- |
| N#C/C(=C(/N)Sc1ccc(N)cc1)c1ccccc1C(F)(F)F | 131% | 10.2% |
| CN(NC(=O)CC(=O)NN(C)C(=S)c1ccccc1)C(=S)c1ccccc1 [Elesclomol] | 145% | 17.1% |
| CC(C)(C)Cn1c(N)nc2ccc(-c3[nH]c(C(C)(C)C)nc3-c3ccc(F)cc3)nc21 | 101% | 1.35% |
| CN1[C@@H]2CC[C@H]1C[C@@H](OC(=O)c1c[nH]c3ccccc13)C2 [Tropisetron-hydrochloride] | 116% | -14.9% |
| CN1CC2c3ccccc3Oc3ccc(Cl)cc3C2C1 (centres undefined) [Asenapine] | 115% | 4.58% |
| Cc1nc(NC(=O)N2CCC[C@H]2C(N)=O)sc1-c1ccnc(C(C)(C)C(F)(F)F)c1 | 102% | -1.23% |
| CC(C)C[C@@H](C=O)NC(=O)[C@H](CC(C)C)NC(=O)[C@H](CC(C)C)NC(=O)OCc1ccccc1 | 112% | 11.3% |
| Cn1cnc(N)c2ncnc1-2 [3-methyladenine] | 111% | -4.89% |
| COc1cc2c(cc1OC)CN(CCc1ccc(NC(=O)c3cc(OC)c(OC)cc3NC(=O)c3cnc4ccccc4c3)cc1)CC2 [tariquidar] | 120% | 2.77% |
| COc1ccc(-c2ccc3c(N4CCOCC4)nc(N4C[C@@H](C)O[C@@H](C)C4)nc3n2)cc1CO | 62.1% | -12.5% |
| COCCc1ccc(OCC(O)CNC(C)C)cc1 (centres undefined) [metoprolol-tartrate] | 138% | -9.85% |
| O=C(Cc1ccc(-c2ccc(OCCN3CCOCC3)cc2)cn1)NCc1ccccc1 | 108% | 23.9% |
| Cc1cnc(-c2cc(N3CCN(C(=O)CCS(C)(=O)=O)CC3)ncc2Cl)c(C)c1 | 102% | -1.63% |
| COc1ccc(-c2nc3ccc(C4=NNC(=O)CC4C)cc3[nH]2)cc1 (centres undefined) [Pimobendan(Vetmedin)] | 104% | 4.8% |
| COc1cc2ncnc(Oc3cccc(NC(=O)Nc4cc(C(C)(C)C(F)(F)F)on4)c3)c2cc1OC | 138% | -13.4% |
| CN(C)CC(c1ccc(O)cc1)C1(O)CCCCC1 (centres undefined) [desvenlafaxine] | 105% | -0.889% |

| SMILES | normalized SmoIP GFP fluorescence [1] | normalized SmoIP GFP fluorescence [2] |
| --- | --- | --- |
| CC(C)OC(=O)OCOP(=O)(CO[C@H](C)Cn1cnc2c(N)ncnc21)OCOC(=O)OC(C)C [Tenofovir-Disoproxil-Fumarate] | 91.2% | 2.43% |
| CCCC(CCC)C(=O)O [Divalproex-sodium] | 134% | -10.4% |
| CCc1c(C(=O)NCCc2ccc(N3CCCCC3)cc2)[nH]c2ccc(Cl)cc12 | 167% | -0.804% |
| CC(C)CN(C[C@@H](O)[C@H](Cc1ccccc1)NC(=O)O[C@H]1CO[C@H]2OCC[C@H]21)S(=O)(=O)c1ccc(N)cc1 [Darunavir-Ethanolate(Prezista)] | 101% | -5.54% |
| CCS(=O)(=O)N1CC(CC#N)(n2cc(-c3ncnc4[nH]ccc34)cn2)C1 | 110% | -0.775% |
| C=CC(=O)Nc1ccc2ncnc(Nc3ccc(OCc4cccc(F)c4)c(Cl)c3)c2c1 | 99.1% | -15.8% |
| COc1cc2nccc(Oc3ccc(NC(=O)NC4CC4)c(Cl)c3)c2cc1C(N)=O | 99.3% | 7.92% |
| Nc1ccc2ncnc(NCCc3ccc(Oc4ccccc4)cc3)c2c1 | 45.5% | 39.1% |
| Cc1cccc(-c2[nH]c(C(C)(C)C)nc2-c2ccc3nccnc3c2)n1 | 102% | -5.22% |
| CNC(=O)c1ccccc1Nc1nc(Nc2ccc(N3CCOCC3)cc2OC)ncc1Cl | 163% | 22.3% |
| CC(C)c1noc(N2CCC(COc3ccc(-c4ccc(S(C)(=O)=O)cc4)nc3)CC2)n1 | 110% | -3.09% |
| COc1cc(CCc2cc(NC(=O)c3ccc(N4CC(C)NC(C)C4)cc3)n[nH]2)cc(OC)c1 (centres undefined) | 114% | 2.97% |
| CCCCCCCCOc1ccccc1C(=O)Nc1ccc(C(=O)OCC[N+](C)(CC)CC)cc1 [otilonium-bromide] | 109% | -1.85% |
| CC(/C=C/C(=O)NO)=C\[C@@H](C)C(=O)c1ccc(N(C)C)cc1 [Trichostatin-A] | 276% | 77.5% |
| COc1cc2ncnc(Nc3ccc(Cl)cc3F)c2cc1OC | 99.3% | -4.13% |
| CO[C@H]1C[C@@H]2CC[C@@H](C)[C@@](O)(O2)C(=O)C(=O)N2CCCC[C@H]2C(=O)O[C@H]([C@H](C)C[C@@H]2CC[C@@H](O)[C@H](OC)C2)CC(=O)[C@H](C)/C=C(\C)[C@@H](O)[C@@H](OC)C(=O)[C@H](C)C[C@H](C)/C=C/C=C/C=C/1C [Rapamycin] | 26.9% | 19.1% |
